± gives the standard deviation of the averaged measurements.
System: Listeria monocytogenes 10403S
Assay: growth inhibition relative to ceftriaxone-alone control; higher = stronger potentiation of ceftriaxone growth inhibition
Settings: 10 µM; ceftriaxone 1 ug/ml; 12 h
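Note: End-point A600 read in BHI broth at 37 °C with 2% DMSO, inhibition computed as (1 − OD with compound plus ceftriaxone ÷ OD with ceftriaxone only) × 100.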

Structure (SMILES) | growth inhibition [%]
CN(c1ccc(NC(=O)Nc2ccc(OC(F)(F)F)cc2)cc1)c1ccnc(Nc2cccc(S(N)(=O)=O)c2)n1 | -3.28 ± 2
COc1ncc(-c2ccc3nccc(-c4ccnnc4)c3c2)cc1NS(=O)(=O)c1ccc(F)cc1F | 12.8 ± 7.8
Nc1nc(-c2cccc(Cl)c2)c(-c2ccc3ncccc3n2)s1 | -7.03 ± 7.3
[O-][S+]1CCN(Cc2ccc(-c3ccc4ncnc(Nc5ccc(OCc6ccccc6)c(Cl)c5)c4c3)o2)CC1 | 2.22 ± 6.4
O=C(Nc1c[nH]nc1-c1nc2ccc(CN3CCOCC3)cc2[nH]1)NC1CC1 | 55.7 ± 25
CCS(=O)(=O)c1ccc(OC)c(Nc2ncc(-c3cccc(F)c3)o2)c1 | 2.54 ± 2.8
Nc1nc(-c2ccccn2)c(-c2ccc3ncccc3n2)s1 | 0.104 ± 3
CN(C)CCNC(=O)Nc1ccc(N(C)c2ccnc(Nc3ccc(CS(C)(=O)=O)cc3)n2)cc1 | -2.69 ± 2
CN(c1ccc(NC(=O)Nc2c(Cl)cccc2Cl)cc1)c1ccnc(Nc2cccc(CS(C)(=O)=O)c2)n1 | -2.91 ± 0.88
NC(=O)c1cccc(Nc2nccc(Nc3cccc(F)c3)n2)c1 | -4.52 ± 12
O=S(=O)(CCNCc1ccc(-c2ccc3ncnc(Nc4ccc(OCc5cccc(F)c5)c(Cl)c4)c3c2)o1)c1ccccc1 | -0.141 ± 13
COc1cc(Nc2nccc(Nc3ccc4c(C)n[nH]c4c3)n2)cc(OC)c1OC | -7.71 ± 14
NC(=O)Nc1cc(-c2cccc(F)c2)sc1C(=O)N[C@H]1CCCNC1 | 16.7 ± 12
COc1cc2c(Oc3ccc(NC(=O)C4(C(=O)Nc5ccc(F)cc5)CC4)cc3F)ccnc2cc1OCCCN1CCOCC1 | 80.2 ± 4.3
Cc1[nH]c(/C=C2\C(=O)Nc3ccc(S(=O)(=O)N(C)c4cccc(Cl)c4)cc32)c(C)c1C(=O)N1CCN(C)CC1 | 51.3 ± 11
O=C(NOCC1CC1)c1ccc(F)c(F)c1Nc1ccc(I)cc1Cl | 8.54 ± 25
O=C(NOCC(O)CO)c1cc(Br)c(F)c(F)c1Nc1ccc(I)cc1F (stereo not drawn) | 100 ± 5.2
COc1ccc(-c2ccc3c(N4CCOCC4)nc(N4C[C@@H](C)O[C@@H](C)C4)nc3n2)cc1CO | -4.35 ± 2.4
Fc1ccc(-c2c(-c3ccncc3)nc3n2CCS3)cc1 | -6.65 ± 12

Structure (SMILES) | growth inhibition [%]
CS(=O)(=O)CCNCc1nc(-c2ccc3ncnc(Nc4ccc(OCc5cccc(C(F)(F)F)c5)cc4)c3c2)cs1 | -8.22 ± 14
N#Cc1c(NC(=O)c2ccc(F)cc2)sc2c1CCCC2 | 1.2 ± 5.5
O=C1NC(=O)C(=Cc2ccc(-c3ccc(F)cc3)o2)S1 (stereo in doubt) | 31.8 ± 28
CC(=O)NCc1cccc(C#Cc2cncnc2Nc2ccc(OCc3cccc(F)c3)c(Cl)c2)c1 | -1.26 ± 2.3
FC(F)c1nc2ccccc2n1-c1nc(N2CCOCC2)nc(N2CCOCC2)n1 | 19.6 ± 15
COC(=O)Nc1nc2cc(Oc3ccc(NC(=O)Nc4cccc(C(=O)O)c4)cc3)ccc2[nH]1 | 7.27 ± 7.2
COc1ccc(Nc2ncc(-c3ccccc3)o2)cc1OC | 10.7 ± 3.4
COc1ccc(-c2nn3ncccc3c2-c2ccnc(Nc3ccc4c(c3)OCCO4)n2)cc1 | -7.96 ± 4.1
NS(=O)(=O)c1cccc(Nc2cc(-c3ccc(F)cc3)n[nH]2)c1 | -5.13 ± 10
C[C@@H]1COC(Nc2ccc3ncnc(Nc4ccc(OCc5nccs5)c(Cl)c4)c3c2)=N1 | 70.8 ± 5
Nc1ccc(C#Cc2cncnc2Nc2ccc(OCc3cccc(F)c3)c(Cl)c2)cc1 | -6.22 ± 2.5
COc1cc(OC)c(/C=C/S(=O)(=O)Cc2ccc(OC)c(NCC(=O)O)c2)c(OC)c1 | 4.69 ± 0.45
NC(=O)c1sc(-n2cnc3cc(C(F)(F)F)ccc32)cc1OCc1ccccc1Br | -7.84 ± 1.8
COc1cc2ncnc(Nc3ccc(F)c(Cl)c3)c2cc1NC(=O)/C=C/CN1CCCCC1 | 60 ± 55
COc1cc2ncnc(Nc3ccc(F)c(Cl)c3)c2cc1OCCCN1CCOCC1 [Gefitinib (Iressa)] | 31 ± 21
N#CC1(c2ccc(NC(=O)c3cccnc3NCc3ccncc3)cc2)CCCC1 [Apatinib (YN968D1)] | 12.7 ± 6.2
CCn1c(-c2nonc2N)nc2c(C#CC(C)(C)O)ncc(OC[C@@H]3CCCN3)c21 | 74 ± 6.7
Nc1nc(-c2ccc3c(c2)C(=Cc2cc(Br)c(O)c(Br)c2)C(=O)N3)cs1 | 3.8 ± 2.8
C=CC(=O)N1CCC[C@@H](n2nc(-c3ccc(Oc4ccccc4)cc3)c3c(N)ncnc32)C1 | 42.1 ± 24

Reference: the supplement of paper PMC5641865, “A screen for kinase inhibitors identifies antimicrobial imidazopyridine aminofurazans as specific inhibitors of the Listeria monocytogenes PASTA kinase PrkA” (The Journal of Biological Chemistry, 2017)
